# Laboratory results: ChEMBL document CHEMBL2218924, “A broad activity screen in support of a chemogenomic map for kinase signalling research and drug discovery” (Biochem J, 2013)
# Columns and labels:
# [1] = target: Serine/threonine-protein kinase 24 (Homo sapiens) (UniProt Q9Y6E0); details: at 1 µM
# [2] = target: Serine/threonine-protein kinase 24 (Homo sapiens) (UniProt Q9Y6E0); details: at 10 µM
# [3] = target: Hepatocyte growth factor receptor (Homo sapiens) (UniProt P08581); details: at 1 µM
# Hepatocyte growth factor receptor (Homo sapiens), sequence (P08581 whole entry): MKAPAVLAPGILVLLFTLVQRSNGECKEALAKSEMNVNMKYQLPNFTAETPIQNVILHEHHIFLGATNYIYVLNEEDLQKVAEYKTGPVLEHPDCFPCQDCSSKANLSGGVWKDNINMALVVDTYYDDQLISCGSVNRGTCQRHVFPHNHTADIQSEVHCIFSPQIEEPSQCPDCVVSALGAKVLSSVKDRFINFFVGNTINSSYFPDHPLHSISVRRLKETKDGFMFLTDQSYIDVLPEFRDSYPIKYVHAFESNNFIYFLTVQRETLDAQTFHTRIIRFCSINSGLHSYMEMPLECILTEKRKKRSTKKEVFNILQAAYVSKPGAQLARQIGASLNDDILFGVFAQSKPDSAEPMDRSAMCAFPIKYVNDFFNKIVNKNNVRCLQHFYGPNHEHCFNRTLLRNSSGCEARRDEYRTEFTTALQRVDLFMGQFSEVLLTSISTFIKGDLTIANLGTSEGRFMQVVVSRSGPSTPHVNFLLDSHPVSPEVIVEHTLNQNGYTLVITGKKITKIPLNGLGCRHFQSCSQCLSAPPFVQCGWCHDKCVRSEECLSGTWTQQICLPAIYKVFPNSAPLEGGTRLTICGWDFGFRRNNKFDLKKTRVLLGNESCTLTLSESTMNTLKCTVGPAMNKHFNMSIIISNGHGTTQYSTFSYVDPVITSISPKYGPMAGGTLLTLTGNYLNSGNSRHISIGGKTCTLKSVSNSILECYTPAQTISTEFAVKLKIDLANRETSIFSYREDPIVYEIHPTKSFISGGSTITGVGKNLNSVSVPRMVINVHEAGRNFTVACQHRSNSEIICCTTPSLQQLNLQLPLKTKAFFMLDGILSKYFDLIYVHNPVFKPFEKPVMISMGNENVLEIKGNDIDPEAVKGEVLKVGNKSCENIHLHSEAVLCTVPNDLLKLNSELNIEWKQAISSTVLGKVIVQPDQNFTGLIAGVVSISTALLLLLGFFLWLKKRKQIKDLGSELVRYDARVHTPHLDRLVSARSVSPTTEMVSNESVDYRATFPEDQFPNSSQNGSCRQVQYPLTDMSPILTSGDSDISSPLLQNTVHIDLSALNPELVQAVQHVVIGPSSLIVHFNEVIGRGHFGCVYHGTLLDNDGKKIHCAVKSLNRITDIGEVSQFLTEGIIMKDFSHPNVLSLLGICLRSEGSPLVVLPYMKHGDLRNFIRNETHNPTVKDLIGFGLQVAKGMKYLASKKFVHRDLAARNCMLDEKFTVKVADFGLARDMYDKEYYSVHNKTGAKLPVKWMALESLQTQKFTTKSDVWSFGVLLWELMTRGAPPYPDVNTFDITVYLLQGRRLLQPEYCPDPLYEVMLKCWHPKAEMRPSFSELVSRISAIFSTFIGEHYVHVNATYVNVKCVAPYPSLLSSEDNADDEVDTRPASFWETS
# [4] = target: Hepatocyte growth factor receptor (Homo sapiens) (UniProt P08581); details: at 10 µM
# [5] = target: MAP kinase-interacting serine/threonine-protein kinase 2 (Homo sapiens) (UniProt Q9HBH9); details: at 1 µM
# MAP kinase-interacting serine/threonine-protein kinase 2 (Homo sapiens), sequence (Q9HBH9 whole entry, looked up): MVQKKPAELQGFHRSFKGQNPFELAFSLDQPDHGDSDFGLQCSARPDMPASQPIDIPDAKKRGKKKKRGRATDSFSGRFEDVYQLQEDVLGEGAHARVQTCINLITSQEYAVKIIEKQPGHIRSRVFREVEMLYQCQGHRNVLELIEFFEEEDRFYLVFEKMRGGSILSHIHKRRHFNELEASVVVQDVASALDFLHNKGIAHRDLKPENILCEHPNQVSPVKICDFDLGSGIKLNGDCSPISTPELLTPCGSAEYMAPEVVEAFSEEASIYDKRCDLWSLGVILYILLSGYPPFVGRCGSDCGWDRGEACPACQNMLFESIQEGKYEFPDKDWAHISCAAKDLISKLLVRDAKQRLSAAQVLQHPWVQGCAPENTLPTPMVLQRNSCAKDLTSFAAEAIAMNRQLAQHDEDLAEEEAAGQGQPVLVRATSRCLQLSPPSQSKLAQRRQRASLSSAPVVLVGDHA
# [6] = target: MAP kinase-interacting serine/threonine-protein kinase 2 (Homo sapiens) (UniProt Q9HBH9); details: at 10 µM
# [7] = target: T1, Serine/threonine-protein kinase Nek11 (Homo sapiens) (UniProt Q8NG66); details: at 1 µM
# T1 sequence (whole entry): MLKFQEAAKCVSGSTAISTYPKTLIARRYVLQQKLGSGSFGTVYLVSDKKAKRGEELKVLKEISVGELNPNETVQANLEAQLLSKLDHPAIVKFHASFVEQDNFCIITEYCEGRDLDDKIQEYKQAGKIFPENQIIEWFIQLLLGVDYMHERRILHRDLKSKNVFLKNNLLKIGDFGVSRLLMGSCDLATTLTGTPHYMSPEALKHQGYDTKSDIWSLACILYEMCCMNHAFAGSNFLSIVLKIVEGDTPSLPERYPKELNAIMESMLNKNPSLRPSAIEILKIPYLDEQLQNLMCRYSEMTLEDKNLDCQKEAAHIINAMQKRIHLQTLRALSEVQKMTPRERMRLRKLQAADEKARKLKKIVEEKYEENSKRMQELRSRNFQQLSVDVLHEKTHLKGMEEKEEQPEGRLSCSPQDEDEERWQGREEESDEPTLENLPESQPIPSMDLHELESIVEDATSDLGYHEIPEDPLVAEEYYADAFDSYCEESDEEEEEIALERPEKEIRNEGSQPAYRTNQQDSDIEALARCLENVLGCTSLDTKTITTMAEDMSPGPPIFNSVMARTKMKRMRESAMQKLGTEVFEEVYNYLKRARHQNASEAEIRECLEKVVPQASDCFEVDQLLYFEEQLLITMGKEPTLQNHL
# [8] = target: T1, Serine/threonine-protein kinase Nek11 (Homo sapiens); details: at 10 µM
# [9] = target: T2, Tyrosine-protein kinase Mer (Homo sapiens) (UniProt Q12866); details: at 1 µM
# T2 sequence (whole entry): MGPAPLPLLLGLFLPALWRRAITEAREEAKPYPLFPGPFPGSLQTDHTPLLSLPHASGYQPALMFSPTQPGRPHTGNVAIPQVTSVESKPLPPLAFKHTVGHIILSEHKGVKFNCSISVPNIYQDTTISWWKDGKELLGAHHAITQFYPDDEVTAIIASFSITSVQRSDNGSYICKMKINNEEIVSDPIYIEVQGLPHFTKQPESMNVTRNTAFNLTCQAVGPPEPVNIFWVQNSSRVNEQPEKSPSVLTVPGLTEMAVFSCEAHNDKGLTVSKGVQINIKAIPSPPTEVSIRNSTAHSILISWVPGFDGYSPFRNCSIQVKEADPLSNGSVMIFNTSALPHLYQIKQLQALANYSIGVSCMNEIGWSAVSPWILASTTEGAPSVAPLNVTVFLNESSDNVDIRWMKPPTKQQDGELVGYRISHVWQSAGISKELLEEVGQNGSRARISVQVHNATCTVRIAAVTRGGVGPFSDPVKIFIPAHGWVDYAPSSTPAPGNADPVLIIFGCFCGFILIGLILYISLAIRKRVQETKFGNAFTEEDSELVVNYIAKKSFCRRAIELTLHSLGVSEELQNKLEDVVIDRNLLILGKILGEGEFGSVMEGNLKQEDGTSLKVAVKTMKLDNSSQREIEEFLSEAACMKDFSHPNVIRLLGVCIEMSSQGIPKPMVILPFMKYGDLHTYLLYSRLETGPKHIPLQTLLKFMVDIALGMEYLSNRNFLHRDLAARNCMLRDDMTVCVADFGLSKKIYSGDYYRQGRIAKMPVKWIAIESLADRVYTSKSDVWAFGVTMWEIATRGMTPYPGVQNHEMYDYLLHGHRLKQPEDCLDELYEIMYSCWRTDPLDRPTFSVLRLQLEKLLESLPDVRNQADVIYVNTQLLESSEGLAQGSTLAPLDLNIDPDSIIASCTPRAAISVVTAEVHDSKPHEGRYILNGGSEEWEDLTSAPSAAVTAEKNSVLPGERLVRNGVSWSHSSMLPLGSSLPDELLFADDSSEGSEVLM
# [10] = target: T2, Tyrosine-protein kinase Mer (Homo sapiens); details: at 10 µM
# [11] = target: T3, Muscle, skeletal receptor tyrosine-protein kinase (Homo sapiens) (UniProt O15146); details: at 1 µM
# T3 sequence (whole entry): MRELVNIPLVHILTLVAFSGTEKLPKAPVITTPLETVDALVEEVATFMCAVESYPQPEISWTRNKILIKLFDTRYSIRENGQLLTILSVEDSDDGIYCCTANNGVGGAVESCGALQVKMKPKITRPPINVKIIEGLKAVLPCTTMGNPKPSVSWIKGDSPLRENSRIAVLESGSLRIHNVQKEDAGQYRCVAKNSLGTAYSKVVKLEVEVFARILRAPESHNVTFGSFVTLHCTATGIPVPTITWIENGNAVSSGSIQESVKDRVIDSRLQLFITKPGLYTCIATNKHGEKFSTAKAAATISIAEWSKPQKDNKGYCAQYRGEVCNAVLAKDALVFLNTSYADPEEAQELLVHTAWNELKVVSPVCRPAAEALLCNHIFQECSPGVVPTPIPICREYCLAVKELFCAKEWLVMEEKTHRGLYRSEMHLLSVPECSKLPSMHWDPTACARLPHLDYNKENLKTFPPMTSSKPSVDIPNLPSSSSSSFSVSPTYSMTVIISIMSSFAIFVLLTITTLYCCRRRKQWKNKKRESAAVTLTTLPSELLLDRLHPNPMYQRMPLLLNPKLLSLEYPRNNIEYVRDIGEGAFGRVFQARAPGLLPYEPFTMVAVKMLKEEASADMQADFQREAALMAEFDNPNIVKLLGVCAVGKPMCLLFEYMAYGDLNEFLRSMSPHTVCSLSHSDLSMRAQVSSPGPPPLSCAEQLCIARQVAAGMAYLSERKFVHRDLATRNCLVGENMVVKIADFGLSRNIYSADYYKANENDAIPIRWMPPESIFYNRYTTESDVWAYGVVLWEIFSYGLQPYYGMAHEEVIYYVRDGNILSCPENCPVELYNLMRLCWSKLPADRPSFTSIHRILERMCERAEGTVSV
# [12] = target: T3, Muscle, skeletal receptor tyrosine-protein kinase (Homo sapiens); details: at 10 µM
# [13] = target: T4, Serine/threonine-protein kinase Nek2 (Homo sapiens) (UniProt P51955); details: at 10 µM
# T4 sequence (whole entry): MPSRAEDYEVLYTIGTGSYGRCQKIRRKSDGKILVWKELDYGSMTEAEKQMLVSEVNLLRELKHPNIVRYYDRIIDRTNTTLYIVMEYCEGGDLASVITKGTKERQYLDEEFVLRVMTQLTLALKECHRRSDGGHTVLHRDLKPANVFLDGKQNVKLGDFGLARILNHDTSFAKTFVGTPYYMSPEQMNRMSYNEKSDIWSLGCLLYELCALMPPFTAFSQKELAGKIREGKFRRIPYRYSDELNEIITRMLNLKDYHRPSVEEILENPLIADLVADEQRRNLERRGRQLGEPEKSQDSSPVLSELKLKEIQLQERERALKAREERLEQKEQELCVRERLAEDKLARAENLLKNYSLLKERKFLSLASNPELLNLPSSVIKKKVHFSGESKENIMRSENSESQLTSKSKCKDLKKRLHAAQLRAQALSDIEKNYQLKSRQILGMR
# [14] = target: T5, Serine/threonine-protein kinase Nek3 (Homo sapiens) (UniProt P51956); details: at 1 µM
# T5 sequence (whole entry): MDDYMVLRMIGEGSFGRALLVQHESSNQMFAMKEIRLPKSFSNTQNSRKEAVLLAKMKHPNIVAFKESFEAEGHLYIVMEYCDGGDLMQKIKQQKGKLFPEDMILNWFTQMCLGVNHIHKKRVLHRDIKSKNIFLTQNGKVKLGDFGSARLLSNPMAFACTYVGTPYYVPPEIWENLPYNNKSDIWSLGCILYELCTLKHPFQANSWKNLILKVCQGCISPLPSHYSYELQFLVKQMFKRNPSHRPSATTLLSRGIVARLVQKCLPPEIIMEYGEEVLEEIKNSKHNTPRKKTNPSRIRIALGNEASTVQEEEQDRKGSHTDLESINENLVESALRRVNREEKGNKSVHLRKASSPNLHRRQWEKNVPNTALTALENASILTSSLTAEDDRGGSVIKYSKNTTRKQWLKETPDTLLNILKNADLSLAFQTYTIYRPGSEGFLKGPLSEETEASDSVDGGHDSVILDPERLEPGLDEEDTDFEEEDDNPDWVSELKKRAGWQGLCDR
# [15] = target: Serine/threonine-protein kinase tousled-like 2 (Homo sapiens) (UniProt Q86UE8); details: at 10 µM
# Serine/threonine-protein kinase tousled-like 2 (Homo sapiens), sequence (Q86UE8 whole entry, looked up): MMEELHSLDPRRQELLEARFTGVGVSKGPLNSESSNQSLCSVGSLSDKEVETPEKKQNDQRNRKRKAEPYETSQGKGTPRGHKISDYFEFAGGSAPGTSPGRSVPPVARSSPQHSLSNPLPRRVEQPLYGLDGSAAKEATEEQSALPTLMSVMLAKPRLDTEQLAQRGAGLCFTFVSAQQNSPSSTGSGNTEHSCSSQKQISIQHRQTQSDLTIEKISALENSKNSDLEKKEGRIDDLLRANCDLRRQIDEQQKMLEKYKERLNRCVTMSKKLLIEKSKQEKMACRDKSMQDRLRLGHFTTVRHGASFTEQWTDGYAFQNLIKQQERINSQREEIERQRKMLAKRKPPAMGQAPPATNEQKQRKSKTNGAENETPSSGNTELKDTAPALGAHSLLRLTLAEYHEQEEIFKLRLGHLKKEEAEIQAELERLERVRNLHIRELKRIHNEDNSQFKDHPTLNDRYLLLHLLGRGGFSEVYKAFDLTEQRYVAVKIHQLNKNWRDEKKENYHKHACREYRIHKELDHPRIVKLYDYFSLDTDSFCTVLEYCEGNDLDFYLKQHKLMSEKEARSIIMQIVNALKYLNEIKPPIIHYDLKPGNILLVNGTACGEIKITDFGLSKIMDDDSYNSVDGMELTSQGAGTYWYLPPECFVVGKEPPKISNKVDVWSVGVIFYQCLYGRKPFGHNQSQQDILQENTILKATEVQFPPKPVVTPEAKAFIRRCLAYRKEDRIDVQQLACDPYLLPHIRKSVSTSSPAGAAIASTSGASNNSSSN
# [16] = target: T6, Serine/threonine-protein kinase 3 (Homo sapiens) (UniProt Q13188); details: at 10 µM
# T6 sequence (whole entry): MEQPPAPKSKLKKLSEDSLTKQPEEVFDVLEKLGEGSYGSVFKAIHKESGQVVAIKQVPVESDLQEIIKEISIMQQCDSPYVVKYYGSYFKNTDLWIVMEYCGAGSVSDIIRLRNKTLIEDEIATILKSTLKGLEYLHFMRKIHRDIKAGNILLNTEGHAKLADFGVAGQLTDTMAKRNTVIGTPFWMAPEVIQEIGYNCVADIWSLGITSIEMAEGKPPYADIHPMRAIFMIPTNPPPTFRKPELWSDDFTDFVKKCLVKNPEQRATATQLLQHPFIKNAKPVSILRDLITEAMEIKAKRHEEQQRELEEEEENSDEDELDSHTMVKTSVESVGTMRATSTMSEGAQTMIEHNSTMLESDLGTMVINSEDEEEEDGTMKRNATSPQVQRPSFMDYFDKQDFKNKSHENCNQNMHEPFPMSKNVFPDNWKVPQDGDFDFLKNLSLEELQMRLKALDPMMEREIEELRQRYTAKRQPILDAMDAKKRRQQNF
# [17] = target: T5, Serine/threonine-protein kinase Nek3 (Homo sapiens); details: at 10 µM
# [18] = target: Serine/threonine-protein kinase tousled-like 2 (Homo sapiens) (UniProt Q86UE8); details: at 1 µM
# [19] = target: T6, Serine/threonine-protein kinase 3 (Homo sapiens); details: at 1 µM
# Serine/threonine-protein kinase 24 (Homo sapiens), sequence (Q9Y6E0 whole entry, looked up): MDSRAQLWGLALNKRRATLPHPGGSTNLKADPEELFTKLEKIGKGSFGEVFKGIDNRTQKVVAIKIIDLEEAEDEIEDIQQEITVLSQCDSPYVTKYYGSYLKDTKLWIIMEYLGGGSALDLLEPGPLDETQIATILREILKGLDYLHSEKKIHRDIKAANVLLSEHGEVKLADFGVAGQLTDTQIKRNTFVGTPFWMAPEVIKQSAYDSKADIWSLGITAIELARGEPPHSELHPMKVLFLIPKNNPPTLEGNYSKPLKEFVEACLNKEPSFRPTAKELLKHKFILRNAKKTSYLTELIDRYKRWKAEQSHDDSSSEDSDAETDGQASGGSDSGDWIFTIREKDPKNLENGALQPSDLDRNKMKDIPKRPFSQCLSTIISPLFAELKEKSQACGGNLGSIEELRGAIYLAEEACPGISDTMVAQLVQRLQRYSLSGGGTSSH
structure (smiles),measurement,setting,value
COc1ccc(COc2ccc(Cc3cnc(N)nc3N)cc2OC)cc1,residual activity,[1],61%
same,residual activity,[2],65%
same,residual activity,[3],109%
same,residual activity,[4],129%
same,residual activity,[5],108%
same,residual activity,[6],100%
same,residual activity,[7],110%
same,residual activity,[8],115%
O=C1Nc2ccccc2/C1=C\c1c(Cl)[nH]c2ccccc12,residual activity,[1],83%
same,residual activity,[2],67%
same,residual activity,[9],77%
same,residual activity,[10],21%
same,residual activity,[3],121%
same,residual activity,[4],40%
same,residual activity,[6],70%
same,residual activity,[11],78%
same,residual activity,[12],70%
same,residual activity,[7],64%
same,residual activity,[8],29%
same,residual activity,[13],77%
same,residual activity,[14],82%
same,residual activity,[15],76%
O=S(=O)(NCCNC/C=C/c1ccc(Br)cc1)c1cccc2cnccc12,residual activity,[1],78%
same,residual activity,[2],52%
same,residual activity,[10],25%
same,residual activity,[11],81%
same,residual activity,[12],76%
same,residual activity,[7],69%
same,residual activity,[8],69%
CC(C)[C@H](CO)Nc1nc(Nc2cc(N)cc(Cl)c2)c2ncn(C(C)C)c2n1,residual activity,[16],60%
same,residual activity,[1],78%
same,residual activity,[2],26%
same,residual activity,[9],22%
same,residual activity,[10],2%
same,residual activity,[3],74%
same,residual activity,[4],13%
same,residual activity,[5],94%
same,residual activity,[6],75%
same,residual activity,[11],62%
same,residual activity,[12],10%
same,residual activity,[7],84%
same,residual activity,[8],48%
same,residual activity,[13],76%
same,residual activity,[14],85%
same,residual activity,[17],70%
same,residual activity,[18],95%
same,residual activity,[15],73%
c1ccc(-c2cnc(Nc3ccc(OCCN4CCCC4)cc3)s2)cc1,residual activity,[19],109%
same,residual activity,[1],67%
same,residual activity,[2],80%
same,residual activity,[9],81%
same,residual activity,[10],17%
same,residual activity,[3],78%
same,residual activity,[4],44%
same,residual activity,[5],21%
same,residual activity,[6],7%
same,residual activity,[11],4%
same,residual activity,[12],0%
same,residual activity,[7],81%
same,residual activity,[8],76%
same,residual activity,[14],115%
same,residual activity,[17],76%
same,residual activity,[18],105%
same,residual activity,[15],81%
N#C/C(=C\c1ccc(O)c(O)c1)C(=O)NCc1ccccc1,residual activity,[1],82%
same,residual activity,[2],65%
same,residual activity,[3],103%
same,residual activity,[4],73%
same,residual activity,[6],83%
same,residual activity,[7],103%
same,residual activity,[8],103%
same,residual activity,[15],85%
O=C(Nc1ccc(Cl)cc1)c1ccccc1NCc1ccncc1,residual activity,[1],72%
same,residual activity,[2],77%
same,residual activity,[9],101%
same,residual activity,[10],99%
O=S(=O)(c1cccc2cnccc12)N1CCCNCC1,residual activity,[10],77%
same,residual activity,[13],100%
CCN1/C(=C/C(C)=O)Sc2ccc(OC)cc21,residual activity,[1],69%
same,residual activity,[2],74%
same,residual activity,[11],82%
same,residual activity,[12],75%
same,residual activity,[7],49%
same,residual activity,[8],60%
Fc1ccc(-c2nc3n(c2-c2ccncc2)CCS3)cc1,residual activity,[19],99%
same,residual activity,[1],99%
same,residual activity,[2],89%
same,residual activity,[3],130%
same,residual activity,[4],100%
same,residual activity,[7],77%
same,residual activity,[8],83%
